High-throughput results as filed in PubChem BioAssay.
Hits are enriched below; roughly 1.2% of the tested compounds scored in any of these assays.
Sa RN4220 lethal – growth inhibition of S. aureus RN4220, primary screen, OD600. 16 h. inhibition, % (test concentration not listed). 330,000 compounds, 0.33% hits; in the data active means inhibition above about 85%
Sa ugtP lethal – growth inhibition of ugtP-null S. aureus, primary screen, RN4220 ugtP deletion, OD600; growth inhibition, % (concentration not given with the values); 16 h; 330,000 compounds, 0.54% hits; AID 1259309, 2017; in the data active means growth inhibition above about 68%
BH1578 lux ind – inducers of Vibrio cholerae quorum light production without autoinducers, primary screen, BH1578 luxS cqsA deficient, single point; activation, % at 18.7 µM; V. cholerae BH1578 lux reporter, luminescence, 6 h; 350,000 compounds, 0.16% hits; AID 588436, 2011; in the data active means activation mostly above about 9.7%, no sharp cut-off; inconclusive means no clear call, values can overlap the other calls; inactive means mostly below about 3.7%
Mtb betalactam – beta-lactam sensitization of Mtb H37Rv, H37Rv | M. tuberculosis H37Rv growth with meropenem, percent inhibition | inhibition, % at 25 µM | 330,000 compounds, 0.27% hits; call rule not given here;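 further: growth measured after seven days incubation then overnight dye step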
PfHsp40 yeast – rescue of yeast from PfHsp40 toxicity, primary screen, S. cerevisiae, ATP luminescence | S. cerevisiae expressing PfHsp40, growth rescue | growth rescue, % at 12.5 µM | 340,000 compounds, 0.68% hits | AID 504582, 2011; in the data active means growth rescue above about 28%, passing the limit was not always enough; inconclusive means no clear call, values can overlap the other calls;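 further: yeast W303a lacking pdr1 and pdr3 grown in galactose medium; growth measured after three days at 30 °C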
A number is an active result; 0 = inactive; ? = inconclusive; - = no result given; + = active, no number.

SMILES | Sa RN4220 lethal | Sa ugtP lethal | BH1578 lux ind | Mtb betalactam | PfHsp40 yeast
CC(C)(C)c1ccc(OCC(=O)NNC(=S)NC(=O)c2ccco2)c(Br)c1 | 99 | 98 | 0 | 0 | 0
CCCCCCCCCCCCCCCC[N+](C)(C)C | 100 | 100 | 0 | 0 | ?
CC1(C)S[C@@H]2[C@H](NC(=O)COc3ccccc3)C(=O)N2C1C(=O)OCC1CCCCC1 (stereo partly specified) | 99 | 100 | 0 | 0 | 0
CCC(=O)N(CCCN(C)C)c1nc(-c2cc(OC)ccc2OC)cs1 | 0 | 0 | 0 | 0 | 0
CCOC(=O)NNc1ccccc1 | 0 | 0 | 0 | 0 | 62
O=C(C1=CC(c2ccc(C(F)(F)F)cc2)CC(OCc2ccc(CO)cc2)O1)N1CCOCC1 (stereo unspecified) | 0 | 0 | - | - | -
O=C1c2ccccc2-c2cccc(NS(=O)(=O)c3ccc(C(F)(F)F)cc3)c21 | 96.7 | 97.4 | 0 | 0 | 0
Cc1ccc(S(=O)(=O)Nc2nc3ccc(S(C)(=O)=O)cc3s2)cc1 | 0 | 0 | 0 | 0 | 0
CCOC(=O)c1sc(=S)n(-c2cc(OC)ccc2OC)c1N | 0 | 0 | 0 | 0 | 200.5
Cc1ccc(NCc2ccc(O)c3ncccc23)cc1 | 0 | 0 | 0 | 0 | 0
CCCCC(=O)NC(=S)Nc1cc([N+](=O)[O-])ccc1OC | 0 | + | 0 | 0 | ?
O=C(NN=Cc1ccc(Cl)c([N+](=O)[O-])c1)c1ccc2nc[nH]c2c1 | 0 | 0 | - | - | -
Cc1ccc(Cc2cnc(N3C(=N)SC(C)C3=O)s2)cc1 (stereo unspecified) | 0 | 0 | 0 | 0 | 0
Oc1c(CNc2ccccc2)cc(COCc2ccccc2)c2cccnc12 | 0 | 0 | 0 | 0 | 53
O=C(NNC(=S)Nc1cccc(C(F)(F)F)c1)c1ccc(Cl)cc1Cl | 0 | 0 | 0 | 0 | 35.7
COc1ccc2oc(C(=O)OCC(=O)c3ccc4c(c3)OCCO4)c(C)c2c1 | 0 | 0 | 0 | 0 | 72
CC(C)C1OC2c3cccc4cccc(c34)C2N1c1ccccc1 (stereo unspecified) | 0 | 90 | 0 | 0 | 0
Cn1ncc(Br)c1C(=O)NN=Cc1ccc(OS(=O)(=O)c2ccccc2)cc1 | 0 | 0 | - | - | -
Cc1ccc(Nc2ccc(-n3ccnc3)nn2)cc1C | 0 | 0 | 0 | 0 | 66
O=[N+]([O-])c1cc(C(F)(F)F)cc([N+](=O)[O-])c1NCCNC(=S)Nc1ccc(Cl)c(Cl)c1 | 98.7 | 99.9 | 0 | 0 | 0
Cc1ccc(S(=O)(=O)N2CCCC(C(=O)N3CCN(c4ccccc4)CC3)C2)cc1 (stereo unspecified) | 0 | 0 | 0 | 0 | 74
COc1c2ccoc2c(OCC(O)C(C)(C)OC)c2oc(=O)ccc12 (stereo unspecified) | 0 | 0 | - | - | -
O=C(CSc1nnc2n1CCCN2)c1ccc(Cl)cc1 | 0 | 0 | 32 | 0 | 0
Cc1cccc(NC(=O)c2nc[nH]c2C(=O)NC(C)C(=O)OCc2ccccc2)c1 (stereo unspecified) | 0 | 0 | - | - | -
COc1cccc(C2C(C(=O)c3cc4ccccc4o3)=C(O)C(=O)N2c2cc(C)on2)c1 (stereo unspecified) | 0 | 0 | 0 | 0 | 0
SMILES | Sa RN4220 lethal | Sa ugtP lethal | BH1578 lux ind | Mtb betalactam | PfHsp40 yeast
Cn1ccsc1=NC(=O)c1ccc([N+](=O)[O-])o1 | 0 | 0 | 0 | 0 | 248
COc1cc(Cl)c(C)cc1NC(=O)CSc1ccc(C)cc1 | 0 | 0 | 0 | 0 | 0
CC(C)(C)c1ccc(C(=O)NC(=S)Nc2ccc(N3CCOCC3)cc2)cc1 | 0 | 0 | 0 | 0 | 0
O=C(OCC(=O)N1CCN(C(=O)c2ccco2)CC1)c1ccccc1OCc1ccccc1 | 0 | 0 | 0 | 0 | 0
CC(=NNC(=O)c1ccc(Cl)cc1)c1ccc2[nH]ccc2c1 | 0 | 0 | - | - | -
CC(C)(C)C1CCc2c(sc(NC(=O)CSc3ncn[nH]3)c2C#N)C1 (stereo unspecified) | 0 | 88 | 0 | 0 | 0
C#CCCc1ccccc1C=[N+](C)[O-] | 0 | 0 | - | - | -
CCC(C)C1CN(C(C)CN2CCCC2CN2C(N)=NCC2CC(C)C)C(=N)N1CCc1ccc(Cl)c(Cl)c1 (stereo unspecified) | 101 | 99 | - | - | -
COc1cc2ncc(C(=O)c3ccccc3)c(N3CCN(Cc4ccccc4)CC3)c2cc1OC | 0 | 0 | 0 | 0 | 54
CC(CC(=O)Nc1ccc(C)cc1C)=NNC(=O)C(C)C | 0 | 0 | - | - | -
Cc1ccc(NC(=O)NNC(=O)c2cc3ccccc3cc2O)cc1 | 0 | 0 | 0 | 0 | 70
COC(=O)C1=C(c2ccc(OC)c(OC)c2)CC2CCC1N2C(=O)NC1CCCCC1 (stereo unspecified) | 0 | 0 | - | - | -
Nc1nonc1-n1nnc(C(=O)N/N=C/c2cccc(O)c2)c1CN1CCCC1 | - | - | 30.5 | 0 | 0
CC(C)(CSc1nncn1N=Cc1ccco1)NS(=O)(=O)c1ccc(Cl)cc1 | 0 | 0 | - | - | -
COc1ccc(C2C=C(C(=O)O)OC(OCCCCO)C2)cc1 (stereo unspecified) | 0 | 0 | - | - | -
CCc1ccc(NP(=O)(Oc2ccccc2F)Oc2ccccc2F)cc1 | 0 | 0 | 0 | 0 | 43
COc1ccc(-c2cc(-c3ccccc3)n[nH]2)c(O)c1 | 0 | 0 | 0 | 0 | 80
COc1ccc(-c2nc3ccccn3c2NC2CCCCC2)cc1SC1CCCCC1 | 0 | 100 | 0 | 0 | ?
O=C(NN=CC1CC=CCC1)c1ccc(Cl)cc1O (stereo unspecified) | 0 | 0 | - | - | -
C#CCOCCOCCOCCNc1nc(N2CCN(C(=O)C(CCC(=O)O)n3cc(C(N)CC(C)C)nn3)CC2)nc(N2CCN(C(=O)C(Cc3ccc(O)cc3)n3cc(C(N)C(C)CC)nn3)CC2)n1 (stereo unspecified) | 0 | 0 | - | - | -
COc1ccc(C2C3C(=O)N(C(C)(C)C)C(=O)C3[C@]3(CC(C)C)C(=O)N(c4ccc(C(F)(F)F)cc4)C(=O)N23)cc1 (stereo partly specified) | 0 | 0 | - | - | -
Cc1nc2ccccc2n1/N=C/c1ccc([N+](=O)[O-])o1 | - | - | 0 | 0 | 0
CC(C)Oc1cc(-n2c(=S)[nH]c3ccccc3c2=O)c(Cl)cc1Cl | 100 | 101 | 0 | 0 | 0
CSc1ccc(C=NNC(=O)CNc2ccc(C)cc2)cc1 | 0 | 0 | - | - | -
O=C(CSc1ccc(-c2ccccn2)nn1)NC1CCCCC1 | 0 | 0 | 0 | 0 | 320
SMILES | Sa RN4220 lethal | Sa ugtP lethal | BH1578 lux ind | Mtb betalactam | PfHsp40 yeast
Cc1cc(C)n(N=Cc2cc([N+](=O)[O-])ccc2O)c(=O)c1 | 89 | 0 | - | - | -
O=C(Nc1cccc(-c2nc3ccccc3s2)c1)c1cccs1 | 0 | 0 | 0 | 0 | 403
Cc1ccc(O)c(-c2cc(-c3cccc(Br)c3)n[nH]2)c1 | 87 | 0 | 0 | 0 | 119
COc1ccc(NC=C(C2OC(=O)c3ccccc32)[N+](=O)[O-])cc1 (stereo unspecified) | 0 | 0 | - | - | -
CC[C@@H](C)[C@@H]1CN([C@@H](CN2CCC[C@H]2CN2C(N)=NC[C@H]2C(C)C)C(C)C)C(=N)N1CCCC1CCCC1 | 94 | 100 | 0 | 0 | 0
COc1cccc(CN(C)C(=O)CSCC(=O)Nc2cc(C)on2)c1OC | 0 | 0 | 0 | 0 | 0
